Data published in PubChem BioAssay (EPA / NIEHS).
Records with an inconclusive call do not appear. A structure can be active in one record and inactive in another. Calls of active or inactive are those of the source. Rule for the calls: active = hit-call score of the fitted dose curve at least 0.9, where 1 is the maximum; inconclusive = response in the unintended direction; inactive = score below 0.9.

Read-out: Cytochrome P450 2B6 (Homo sapiens) (UniProt P20813)
Assay: CLD_CYP2B6_6hr: CellzDirect (CLD) Gene Expression Assay for xenobiotic metabolism (CYP2B6) at 6 hours (AID 2283677);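 note: actives raise CYP2B6 transcript above DMSO baseline so AC50 marks an inducer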
Method: CLD_6hr is a cell-based, multiplexed-readout assay that uses hepatocyte, a human liver primary cell, with measurements taken at 6 hours after chemical dosing in a 96-well plate.CLD_CYP2B6_6hr is one of 16 assay component(s) measured or calculated from the CLD_6hr assay. It is designed to make measurements of mRNA induction, a form of inducible reporter, as detected with chemiluminescence signals by Quantitative Nuclease Protection Assay (qNPA) technology.Data from the assay component CLD_CYP2B6_6hr was analyzed at the endpoint, CLD_CYP2B6_6hr, in the positive analysis fitting direction relative to DMSO as the negative control and baseline of activity. Using a type of inducible reporter, gain-of-signal activity can be used to understand changes in the reporter gene as they relate to the gene CYP2B6. Furthermore, this assay endpoint can be referred to as a primary readout. To generalize the intended target to other relatable targets, this assay endpoint is annotated to the cyp intended target family, where subfamily is xenobiotic metabolism.
Human hepatocyte cultures were treated daily for two consecutive days with fresh dosing solutions containing appropriate concentrations of the 320 ToxCast chemicals (chemical identities were blinded to CellzDirect and other ToxCast collaborators), vehicle control (0.2% DMSO), and positive control inducers as summarized in Table 1. Due to the large number of treatment groups and chemicals examined, the ToxCast chemicals were divided into two groups (spanning two independent cultures of hepatocytes from separate donor preparations (Hu778: ToxCast plates 1 and 2; Hu776: ToxCast plates 3 and 4). Each preparation of human hepatocyte cultures was treated with respective vehicle control, medium only control, set of six positive controls/reference chemicals for the five hepatic receptor pathways, and a subset of eight of the ToxCast chemicals (indoxacarb, pyrithiobac-sodium, norflurazon, cyhalofop-butyl, methomyl, thiram, acetochlor, and propiconazole). These replicate data, coupled with internal replicates designed within the blinded ToxCast chemical library, provided additional data to evaluate interindividual differences between hepatocyte preparations and their potential impact on chemical profiles.Cell morphology and integrity were evaluated using phase-contrast microscopy as an indicator of hepatocyte cell health (Tyson & Green, 1987). Cultures for each treatment group (i.e., media, vehicle [0.2% DMSO], positive control inducers [multiple concentrations], and the ToxCast chemicals [multiple concentrations]) were observed and cell morphology was assessed relative to vehicle control cultures at each harvest time point (0, 6, 24, or 48 h). […] Images were evaluated at the conclusion of the study to assess changes in cell integrity and account for the effects of chemical exposure on uncharacteristic changes in concentration-dependent gene expression profiles. The results from these determinations of apparent cytotoxicity were annotated (yes/no) alongside the corresponding qNPA data for reference.At the conclusion of each treatment period, hepatocyte cultures (96-well) were washed with 1 volume of HBSS, lysed by addition of 25 ul ArrayPlate lysis buffer (HTG, Tucson, AZ), and 70 ul/well of Denaturation Oil, denatured by incubation at 95C for 10 min, and frozen at approximately -70C until analysis by nuclease protection assay (qNPA) (Roberts et al., 2007). For qNPA analysis, cell lysates were thawed at 50C for approximately 30 min, qNPA probes were added, and samples were incubated at 95C for 10 min to begin the detection process by denaturing the target RNA, dissociating the duplexes and secondary structure hybridization. At the conclusion of the hybridization period, S1 nuclease reagent was added to each sample to digest all nonprotected nucleotides at 50C for 60-90 min. […]

| SMILES | AC50 | outcome |
| --- | --- | --- |
| CC(C)(C)[C@@H](O)[C@@H](Cc1ccc(Cl)cc1)n1cncn1 | 1730 nM (active) |  |
| Oc1ccc(C(c2ccc(O)cc2)C(Cl)(Cl)Cl)cc1 |  | inactive |
| COc1nc(C)nc(NC(=O)NS(=O)(=O)c2ccccc2OCCCl)n1 |  | inactive |
| S=C(S)NCCNC(=S)S.[Mn+2].[S-]C([S-])=NCCN=C([S-])[S-].[Zn+2] | 2550 nM (active) |  |
| c1ccc2[nH]c(-c3cscn3)nc2c1 | 10200 nM (active) |  |
| COC(=O)c1ccccc1C(=O)O |  | inactive |
| CCCCC(CC)CN1C(=O)C2C3C=CC(C3)C2C1=O (configuration not stated) | 4330 nM (active) |  |
| CCCCOC(=O)[C@@H](C)Oc1ccc(Oc2ccc(C(F)(F)F)cn2)cc1 |  | inactive |
| C=CCOC(Cn1ccnc1)c1ccc(Cl)cc1Cl (configuration not stated) | 18.6 nM (active) |  |
| CCSC(=O)N(CC(C)C)CC(C)C | 3550 nM (active) |  |
| CCOC(=O)C(C)Oc1ccc(Oc2cnc3cc(Cl)ccc3n2)cc1 (configuration not stated) |  | inactive |
| CCC(C)OC(=O)N1CCCCC1CCO (configuration not stated) |  | inactive |
| COC(=O)c1c(Cl)nn(C)c1S(=O)(=O)NC(=O)Nc1nc(OC)cc(OC)n1 |  | inactive |
| COC(=O)c1ccc(I)cc1S(=O)(=O)NC(=O)Nc1nc(C)nc(OC)n1 | 397 nM (active) |  |
| CCCCCCC(C)OC(=O)COc1nc(F)c(Cl)c(N)c1Cl (configuration not stated) |  | inactive |
| c1ccc(Nc2ccccc2)cc1 | 9660 nM (active) |  |
| COC(=O)CSc1cc(N=c2sc(=O)n3n2CCCC3)c(F)cc1Cl | 1820 nM (active) |  |
| COC(=O)c1ccccc1S(=O)(=O)NC(=O)Nc1nc(OC(F)F)cc(OC(F)F)n1 |  | inactive |

| SMILES | AC50 | outcome |
| --- | --- | --- |
| CCN(CC)C(=O)c1cccc(C)c1 | 2380 nM (active) |  |
| CCOC(=O)C(C)Oc1ccc(Oc2nc3ccc(Cl)cc3o2)cc1 (configuration not stated) |  | inactive |
| CCCN(CCC)C(=O)SCC | 165 nM (active) | inactive |
| CCOC(=O)NCCOc1ccc(Oc2ccccc2)cc1 | 3970 nM (active) |  |
| COC(=O)c1ccc(CNS(C)(=O)=O)cc1S(=O)(=O)NC(=O)Nc1nc(OC)cc(OC)n1 |  | inactive |
| CCCCC(CC)COC(=O)c1ccccc1C(=O)O (configuration not stated) | 4360 nM (active) |  |
| CSC(=O)c1cccc2nnsc12 |  | inactive |
| C#CCOC(=O)[C@@H](C)Oc1ccc(Oc2ncc(Cl)cc2F)cc1 | 0.426 nM (active) |  |
| CCCCOC(=O)C(C)Oc1ccc(Oc2ccc(C(F)(F)F)cn2)cc1 (configuration not stated) |  | inactive |
| CCOC(=O)COc1cc(-n2ncc(C(F)(F)F)c(C)c2=O)c(F)cc1Cl | 2490 nM (active) |  |
| CCN(Cc1c(F)cccc1Cl)c1c([N+](=O)[O-])cc(C(F)(F)F)cc1[N+](=O)[O-] | 419 nM (active) |  |
| CCCN(CCC)c1c([N+](=O)[O-])cc(C(F)(F)F)c(N)c1[N+](=O)[O-] | 752 nM (active) |  |
| CC1(C)C(C=C(Cl)Cl)C1C(=O)OCc1cccc(Oc2ccccc2)c1 (configuration not stated) | 83 nM (active) |  |
| CN(C)C(=O)Nc1ccc(Cl)c(Cl)c1 | 4600 nM (active) |  |
| CCCCCOC(=O)COc1cc(N2C(=O)C3=C(CCCC3)C2=O)c(F)cc1Cl | 20000 nM (active) |  |
| CCCCOCCOCCOCc1cc2c(cc1CCC)OCO2 | 1270 nM (active) |  |
| COC(=O)c1cccc(C)c1S(=O)(=O)NC(=O)Nc1nc(OCC(F)(F)F)nc(N(C)C)n1 | 8960 nM (active) |  |
| CC(C)(c1ccc(O)cc1)c1ccc(O)cc1 | 14200 nM (active) |  |
